Experimental data taken from PubChem BioAssay (Tox21).
Records with an inconclusive call do not appear. The source made the active and inactive calls. Unless noted, the call rests on the fitted dose curve; in most records, active means well fitted curve in the direction sought with a large enough effect in the repeat runs; inconclusive means weak or mixed curves; inactive means no such curve, though single readings can be large; an effect the other way counts as inactive or inconclusive.

Legend:
[1] = Human pregnane X receptor (PXR) small molecule agonists, qHTS cell viability counter screen (AID 1346977); further: nearly all actives have a fitted effect of over 50% in size; further: potency means the concentration at half of the fitted maximal effect
Procedure, shortened: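 After a 5hr pre-incubation, PXR-Luc HepG2 cells received compounds plus positive control in DMSO and were kept 24hr at 37C. Cell viability was quantified by fluorescence from CellTiter-Fluor added for the final hour.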

[2] = Caspase-3/7 induction in HepG2 cells by small molecules, qHTS assay (AID 1346978); further: nearly all actives have a fitted effect of over 15% in size
Procedure, shortened: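 Wild-type HepG2 cells, 2,000/well, settled 5 hr at 37 C and 5% CO2, then compound-treated for 17 hr; caspase-3/7 activity read by luminescent Caspase-Glo 3/7 after 30 min at room temperature.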

[3] = Caspase-3/7 induction in CHO-K1 cells by small molecules, qHTS cell viability counter screen (AID 1346979); further: nearly all actives have a fitted effect of over 35% in size; further: potency means the concentration at half of the fitted maximal effect
Procedure, shortened: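 Multiplexed with Caspase-Glo 3/7 in CHO-K1 cells, this counter screen added CellTiter-Fluor after 16hr of compound exposure and recorded fluorescence 1hr later.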

[4] = Caspase-3/7 induction in CHO-K1 cells by small molecules, qHTS assay (AID 1346980); further: nearly all actives have a fitted effect of over 15% in size
Procedure, shortened: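 Wild-type CHO-K1 cells exposed to compounds for 17hr at 37 C, 5% CO2. Caspase-3/7 activity then measured by Caspase-Glo 3/7 luminescence after 30min at room temperature.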

[5] = Caspase-3/7 induction in HepG2 cells by small molecules, qHTS cell viability counter screen (AID 1346981); further: nearly all actives have a fitted effect of over 30% in size; further: potency means the concentration at half of the fitted maximal effect
Procedure, shortened: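 Wild-type HepG2 cells (2,000/well) were allowed to settle for 5 hr at 37 C, 5% CO2, then dosed with compounds in DMSO by pin transfer. After 16 hr at 37 C, CellTiter-Fluor was added and fluorescence read 1 hr later.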

[6] = target: Nuclear receptor subfamily 1 group I member 2 (Homo sapiens) (UniProt O75469); assay: Human pregnane X receptor (PXR) small molecule agonists, qHTS assay (AID 1346982); further: nearly all actives have a fitted effect of over 35% in size; further: potency means the concentration at half of the fitted maximal effect
Chain of Nuclear receptor subfamily 1 group I member 2 (Homo sapiens) (O75469 whole entry, looked up): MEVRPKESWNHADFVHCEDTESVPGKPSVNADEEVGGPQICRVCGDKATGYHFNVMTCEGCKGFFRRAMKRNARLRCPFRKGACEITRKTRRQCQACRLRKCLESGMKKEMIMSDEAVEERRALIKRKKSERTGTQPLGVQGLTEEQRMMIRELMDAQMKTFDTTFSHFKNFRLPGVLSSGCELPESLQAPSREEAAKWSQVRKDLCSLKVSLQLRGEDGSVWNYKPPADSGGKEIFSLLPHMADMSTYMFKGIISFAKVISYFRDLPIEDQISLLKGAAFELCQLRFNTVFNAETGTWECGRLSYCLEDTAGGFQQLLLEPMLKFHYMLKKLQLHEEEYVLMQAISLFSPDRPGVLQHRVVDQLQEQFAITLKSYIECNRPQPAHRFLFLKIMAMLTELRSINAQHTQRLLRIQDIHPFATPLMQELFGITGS
Procedure, shortened: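 PXR-Luc HepG2 cells (CYP3A4 promoter-driven luciferase) were seeded in medium with 5% charcoal-stripped FBS, left 5 hr at 37 C, then exposed to compounds in DMSO for 24 hr. Luminescence was read after ONE-Glo addition.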

[7] = target: Nuclear receptor subfamily 1 group I member 2 (Rattus norvegicus) (UniProt Q9R1A7); assay: Rat pregnane X receptor (rPXR) activation by small molecules, qHTS assay (AID 1346983); details: rPXR luciferase reporter cells, One-Glo luminescence, 24 h; max activation: active compounds read high; further: nearly all actives have a fitted effect of over 20% in size
Chain of Nuclear receptor subfamily 1 group I member 2 (Rattus norvegicus) (Q9R1A7 whole entry, looked up): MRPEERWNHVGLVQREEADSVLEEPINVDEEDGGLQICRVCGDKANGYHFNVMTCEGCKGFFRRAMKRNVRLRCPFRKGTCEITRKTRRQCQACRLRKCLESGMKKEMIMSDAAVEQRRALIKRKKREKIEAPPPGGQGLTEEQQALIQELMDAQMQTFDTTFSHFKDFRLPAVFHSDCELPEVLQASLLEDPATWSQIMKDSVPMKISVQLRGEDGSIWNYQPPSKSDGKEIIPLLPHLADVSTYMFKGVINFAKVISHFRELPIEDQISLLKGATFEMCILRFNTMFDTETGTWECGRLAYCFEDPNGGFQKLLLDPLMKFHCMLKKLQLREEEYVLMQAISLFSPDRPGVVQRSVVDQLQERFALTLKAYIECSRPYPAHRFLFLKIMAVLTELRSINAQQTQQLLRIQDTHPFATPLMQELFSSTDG
Procedure, shortened: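 Cell-based rPXR activation assay: rPXR cells, 2,000 per well, rested 5hr at 37 C, then exposed to compounds in DMSO for 24 hr at 37 C. Luciferase activity read by One-Glo luminescence after 30 min at room temperature.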

[8] = target: Nuclear receptor subfamily 1 group I member 2 (Homo sapiens) (UniProt O75469); assay: CYP3A4 induction through human pregnane X receptor (PXR) by small molecules, qHTS assay (AID 1346984); further: nearly all actives have a fitted effect of over 40% in size
Procedure, shortened: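 DPX-2 cells (HepG2 co-transfected with PXR and CYP3A4 promoter-luciferase) treated with compounds 24 h at 37C; luciferin-IPA CYP3A4 substrate 3uM final added for 3 h, then One-Glo; luminescence read. qHTS format.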

[9] = target: Nuclear receptor subfamily 1 group I member 2 (Homo sapiens) (UniProt O75469); assay: Human pregnane X receptor (PXR) activation by small molecules, qHTS assay (AID 1346985); further: nearly all actives have a fitted effect of over 40% in size
Procedure, shortened: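 DPX-2 cells (HepG2 co-transfected with a PXR response element and a CYP3A4-promoter luciferase construct) were seeded at 2,000 per well, rested 5 hr at 37C, then exposed to DMSO-dissolved compounds for 24 hr. Activation was read as luciferase luminescence.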

[10] = target: Acetylcholinesterase (Homo sapiens) (UniProt P22303); assay: Acetylcholinesterase (AChE) small molecule antagonists: colormetric cell-based qHTS assay (AID 1347395; calls by dose curve; further: nearly all actives have a fitted effect of over 30% in size; further: potency means the concentration at half of the fitted maximal effect)
Chain of Acetylcholinesterase (Homo sapiens) (P22303 whole entry, looked up): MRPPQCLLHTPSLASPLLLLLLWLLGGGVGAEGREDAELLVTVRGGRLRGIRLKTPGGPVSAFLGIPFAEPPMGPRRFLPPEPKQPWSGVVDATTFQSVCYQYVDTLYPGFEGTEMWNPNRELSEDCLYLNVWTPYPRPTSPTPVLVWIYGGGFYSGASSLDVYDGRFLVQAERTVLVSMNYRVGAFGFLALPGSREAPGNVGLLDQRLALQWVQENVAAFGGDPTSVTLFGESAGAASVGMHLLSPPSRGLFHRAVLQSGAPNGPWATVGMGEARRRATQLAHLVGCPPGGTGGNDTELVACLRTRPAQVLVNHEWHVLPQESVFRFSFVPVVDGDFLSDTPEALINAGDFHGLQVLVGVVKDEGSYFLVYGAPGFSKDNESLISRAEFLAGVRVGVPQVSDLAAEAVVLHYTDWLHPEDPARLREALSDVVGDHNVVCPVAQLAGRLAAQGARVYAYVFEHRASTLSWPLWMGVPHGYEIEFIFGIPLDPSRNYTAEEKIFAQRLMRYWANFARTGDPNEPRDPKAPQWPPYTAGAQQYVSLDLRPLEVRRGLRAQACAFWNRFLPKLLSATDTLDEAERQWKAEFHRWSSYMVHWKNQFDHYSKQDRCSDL
Procedure, shortened: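 In this cell-based qHTS, attached SH-SY5Y cells were treated with test chemicals for 30 min, after which acetylthiocholine hydrolysis was followed by DTNB colour development over 90 min at 37 C.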

[11] = target: Acetylcholinesterase (Homo sapiens) (UniProt P22303); assay: Acetylcholinesterase (AChE) small molecule antagonists: enzyme-based qHTS assay (AID 1347397; calls by dose curve; further: nearly all actives have a fitted effect of over 55% in size); details: Potency: AChE enzyme activity inhibition
Procedure, shortened: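 Enzyme inhibition was scored from DTNB-detected thiocholine formed by recombinant human AChE acting on acetylthiocholine. The 30 min compound preincubation and 10 min substrate reaction were both run at room temperature, with DMSO as vehicle control.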

[12] = target: Acetylcholinesterase (Homo sapiens) (UniProt P22303); assay: Acetylcholinesterase (AChE) small molecule antagonists: fluorescence cell-based qHTS assay (AID 1347398; calls by dose curve; further: nearly all actives have a fitted effect of over 50% in size; further: potency means the concentration at half of the fitted maximal effect); details: Potency: AChE activity
Procedure, shortened: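 Endogenous acetylcholinesterase of SH-SY5Y neuroblastoma cells is measured in situ. After overnight attachment and 30 min compound exposure, cells receive acetylthiocholine and Thiolite Green; fluorescence is read after 40 min at room temperature.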

[13] = target: Acetylcholinesterase (Homo sapiens) (UniProt P22303); assay: Acetylcholinesterase (AChE) small molecule antagonists: enzyme-based qHTS assay with human liver microsomes (AID 1347399; calls by dose curve; further: nearly all actives have a fitted effect of over 60% in size); details: Potency: qHTS inhibition
Procedure, shortened: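 Recombinant human AChE (50 mU/mL in the enzyme mix) and human liver microsomes (0.25 mg/mL final) were preincubated with compound and NADPH (0.25 mg/mL final) for 30 min at 37 C. Acetylthiocholine/DTNB was then added; thiocholine was read colorimetrically after 10 min at room temperature.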

[14] = target: Cytochrome P450 2D6 (Homo sapiens) (UniProt P10635); assay: Cytochrome P450 Family 2 Subfamily D Member 6 (CYP2D6) small molecule antagonists: luciferase reporter qHTS assay (AID 1671196); further: nearly all actives have a fitted effect of over 50% in size; further: potency means the concentration at half of the fitted maximal effect
Chain of Cytochrome P450 2D6 (Homo sapiens) (P10635 whole entry, looked up): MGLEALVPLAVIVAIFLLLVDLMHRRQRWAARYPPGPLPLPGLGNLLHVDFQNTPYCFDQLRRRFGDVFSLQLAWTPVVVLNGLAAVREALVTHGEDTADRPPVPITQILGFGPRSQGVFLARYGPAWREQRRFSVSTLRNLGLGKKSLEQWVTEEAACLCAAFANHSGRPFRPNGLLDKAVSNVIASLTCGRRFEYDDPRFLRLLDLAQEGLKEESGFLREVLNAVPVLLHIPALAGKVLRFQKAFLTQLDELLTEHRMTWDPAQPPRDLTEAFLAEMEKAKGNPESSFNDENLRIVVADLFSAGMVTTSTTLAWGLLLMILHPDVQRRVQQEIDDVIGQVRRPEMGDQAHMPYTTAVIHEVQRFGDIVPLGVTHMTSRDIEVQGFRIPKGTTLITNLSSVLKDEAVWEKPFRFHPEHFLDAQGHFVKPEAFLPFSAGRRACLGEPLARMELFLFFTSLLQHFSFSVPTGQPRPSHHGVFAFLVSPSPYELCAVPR
Procedure, shortened: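 CYP2D6 enzyme–substrate mix was held with compound for 10 min at room temperature, then NADPH regeneration solution was added and the reaction ran 1 h at room temperature. Luciferin product was detected by luminescence after 20 min with detection reagent.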

[15] = target: Cytochrome P450 2C19 (Homo sapiens) (UniProt P33261); assay: Cytochrome P450 Family 2 Subfamily C Member 19 (CYP2C19) small molecule antagonists: luciferase reporter qHTS assay (AID 1671197); further: nearly all actives have a fitted effect of over 65% in size; further: potency means the concentration at half of the fitted maximal effect
Chain of Cytochrome P450 2C19 (Homo sapiens) (P33261 whole entry, looked up): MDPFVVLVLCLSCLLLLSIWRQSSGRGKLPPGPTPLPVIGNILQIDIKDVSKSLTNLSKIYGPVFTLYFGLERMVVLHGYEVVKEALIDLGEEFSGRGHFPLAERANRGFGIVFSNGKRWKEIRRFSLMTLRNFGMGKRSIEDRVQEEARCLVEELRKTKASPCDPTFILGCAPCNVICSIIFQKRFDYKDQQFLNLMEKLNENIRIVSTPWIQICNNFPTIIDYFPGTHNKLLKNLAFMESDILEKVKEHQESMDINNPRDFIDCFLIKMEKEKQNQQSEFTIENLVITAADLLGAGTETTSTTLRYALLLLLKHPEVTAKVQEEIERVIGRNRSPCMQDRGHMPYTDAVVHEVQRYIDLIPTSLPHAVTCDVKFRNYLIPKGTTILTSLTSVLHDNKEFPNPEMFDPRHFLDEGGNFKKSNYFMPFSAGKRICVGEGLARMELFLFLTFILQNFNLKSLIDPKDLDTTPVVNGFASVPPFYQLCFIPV
Procedure, shortened: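 Quantitative high-throughput screen of the Tox21 library using CYP2C19 with proluciferin substrate. Reaction: NADPH regeneration, 37C, 1 h, after 10 min compound preincubation at room temperature. Readout: luminescence.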

[16] = target: Cytochrome P450 2C9 (Homo sapiens) (UniProt P11712); assay: Cytochrome P450 Family 2 Subfamily C Member 9 (CYP2C9) small molecule antagonists: luciferase reporter qHTS assay (AID 1671198); further: nearly all actives have a fitted effect of over 50% in size; further: potency means the concentration at half of the fitted maximal effect
Chain of Cytochrome P450 2C9 (Homo sapiens) (P11712 whole entry, looked up): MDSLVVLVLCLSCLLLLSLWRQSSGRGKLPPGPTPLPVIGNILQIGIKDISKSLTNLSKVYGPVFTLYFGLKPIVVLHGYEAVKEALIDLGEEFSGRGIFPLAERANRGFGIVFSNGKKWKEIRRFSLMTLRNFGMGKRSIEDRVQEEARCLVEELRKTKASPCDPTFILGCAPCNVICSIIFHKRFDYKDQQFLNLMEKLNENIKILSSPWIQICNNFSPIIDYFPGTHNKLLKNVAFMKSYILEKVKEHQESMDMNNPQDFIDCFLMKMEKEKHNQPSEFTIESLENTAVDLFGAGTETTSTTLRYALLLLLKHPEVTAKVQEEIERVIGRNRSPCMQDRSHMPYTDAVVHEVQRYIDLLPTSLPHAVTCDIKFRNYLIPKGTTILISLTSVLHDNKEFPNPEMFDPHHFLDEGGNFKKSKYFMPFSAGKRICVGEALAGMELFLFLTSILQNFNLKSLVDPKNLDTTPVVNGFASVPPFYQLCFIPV
Procedure, shortened: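 P450-Glo proluciferin substrate with CYP2C9 enzyme; 10 min RT preincubation, then NADPH regeneration 1 h at 37C; luciferin detection reagent 20 min RT, luminescence in relative luminescence units.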

[17] = target: Voltage-gated inwardly rectifying potassium channel KCNH2 (Homo sapiens) (UniProt Q12809); assay: Human Ether-a-go-go-Related Gene (hERG) channel small molecule antagonists: fluorescence cell-based qHTS assay (AID 1671200); further: nearly all actives have a fitted effect of over 50% in size; further: potency means the concentration at half of the fitted maximal effect
Procedure, shortened: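 Cell line hERG-U2OS; dye FluxOR II, 1 h RT dark; Tl+ stimulus; ex 480/em 540 nm, read each second for 2 min.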

[18] = target: Cytochrome P450 1A2 (Homo sapiens) (UniProt P05177); assay: Cytochrome P450 Family 1 Subfamily A Member 2 (CYP1A2) small molecule antagonists: luciferase reporter qHTS assay (AID 1671199); further: nearly all actives have a fitted effect of over 50% in size; further: potency means the concentration at half of the fitted maximal effect
Chain of Cytochrome P450 1A2 (Homo sapiens) (P05177 whole entry, looked up): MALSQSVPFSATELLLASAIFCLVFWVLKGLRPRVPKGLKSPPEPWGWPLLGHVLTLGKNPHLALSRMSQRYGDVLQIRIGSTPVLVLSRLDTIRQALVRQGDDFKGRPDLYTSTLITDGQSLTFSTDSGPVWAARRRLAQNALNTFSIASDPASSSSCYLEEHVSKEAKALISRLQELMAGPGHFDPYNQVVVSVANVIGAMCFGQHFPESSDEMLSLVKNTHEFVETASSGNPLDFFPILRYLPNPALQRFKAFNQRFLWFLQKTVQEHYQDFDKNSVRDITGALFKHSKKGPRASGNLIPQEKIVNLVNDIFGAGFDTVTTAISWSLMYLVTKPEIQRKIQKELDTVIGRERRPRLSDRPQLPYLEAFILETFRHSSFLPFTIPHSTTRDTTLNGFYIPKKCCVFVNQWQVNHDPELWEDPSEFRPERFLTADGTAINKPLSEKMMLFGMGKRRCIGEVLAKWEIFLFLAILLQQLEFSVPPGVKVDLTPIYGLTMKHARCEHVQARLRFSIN
Procedure, shortened: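 Human CYP1A2 activity measured with a P450-Glo proluciferin substrate; compounds in DMSO preincubated 10 min at room temperature with enzyme-substrate mix, then NADPH regeneration system added for 1 h. Luciferin detection reagent, 20 min, luminescence read.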

[19] = target: Cytochrome P450 3A4 (Homo sapiens) (UniProt P08684); assay: Cytochrome P450 Family 3 Subfamily A Member 4 (CYP3A4) small molecule antagonists: luciferase reporter qHTS assay (AID 1671201); further: nearly all actives have a fitted effect of over 50% in size; further: potency means the concentration at half of the fitted maximal effect
Chain of Cytochrome P450 3A4 (Homo sapiens) (P08684 whole entry, looked up): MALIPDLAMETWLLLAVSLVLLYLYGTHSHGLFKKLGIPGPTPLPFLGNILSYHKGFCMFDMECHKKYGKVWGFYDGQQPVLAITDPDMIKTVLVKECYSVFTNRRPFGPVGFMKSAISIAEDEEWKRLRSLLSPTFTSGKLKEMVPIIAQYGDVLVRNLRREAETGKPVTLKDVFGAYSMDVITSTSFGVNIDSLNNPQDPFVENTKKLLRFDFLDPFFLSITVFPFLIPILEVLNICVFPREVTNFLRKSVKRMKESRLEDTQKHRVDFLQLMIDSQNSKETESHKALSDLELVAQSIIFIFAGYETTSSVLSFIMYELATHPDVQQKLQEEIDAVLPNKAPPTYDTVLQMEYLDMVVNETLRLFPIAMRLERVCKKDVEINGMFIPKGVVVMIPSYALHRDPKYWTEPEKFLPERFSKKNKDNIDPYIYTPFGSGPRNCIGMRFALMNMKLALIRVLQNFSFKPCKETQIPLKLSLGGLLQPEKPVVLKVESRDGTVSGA
Procedure, shortened: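 Room-temperature assay throughout: 10 min compound–enzyme/substrate preincubation, 1 h reaction after NADPH regeneration solution, 20 min detection. Luciferin formed from proluciferin substrate is quantified by luminescence.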
On the % scale 0 is the no-effect control and ±100 the full control effect.

COc1c2c(cc3c1OCO3)CCN(C)C2
inactive: Potency [1] | Potency [2] | Potency [3] | Potency [4] | Potency [5] | Potency [6] | max activation [7] -1.49% | Potency [8] | Potency [9] | Potency [10] | Potency [11] | Potency [12] | Potency [13] | Potency [15] | Potency [16] | Potency [17]
active: Potency [14] 4.36 µM

CC(O)C(=O)[O][Hg][c]1ccccc1 (stereo unspecified)
inactive: Potency [2] | Potency [4] | Potency [6] | Potency [10] | Potency [11] | Potency [13]
active: Potency [1] 1.93 µM | Potency [3] 1.09 µM | Potency [5] 4.86 µM | Potency [12] 79.6 µM | Potency [14] 0.448 µM | Potency [15] 6.33 µM | Potency [16] 1.78 µM | Potency [18] 17.8 µM | Potency [17] 17.4 µM

N#Cc1sc2c(=O)c3ccccc3c(=O)c=2sc1C#N
active: Potency [1] 9.69 µM | Potency [3] 21.7 µM | Potency [5] 21.7 µM | Potency [6] 2.73 µM | Potency [10] 44.8 µM | Potency [12] 63.3 µM | Potency [14] 35.6 µM | Potency [15] 3.99 µM | Potency [16] 3.17 µM | Potency [18] 31.7 µM | Potency [17] 21.9 µM | Potency [19] 17.8 µM
inactive: Potency [2] | Potency [4] | Potency [11] | Potency [13]

C=CCOC(=O)c1ccccc1N
inactive: Potency [1] | Potency [2] | Potency [3] | Potency [4] | Potency [5] | Potency [6] | Potency [10] | Potency [11] | Potency [12] | Potency [13] | Potency [17]
active: Potency [14] 63.7 µM | Potency [15] 25.4 µM | Potency [16] 35.8 µM | Potency [18] 7.15 µM | Potency [19] 40.2 µM

COP(=S)(NC(C)C)Oc1ccc(C)cc1[N+](=O)[O-] (stereo unspecified)
inactive: Potency [1] | Potency [2] | Potency [3] | Potency [4] | Potency [5] | Potency [10] | Potency [11] | Potency [12] | Potency [13] | Potency [17]
active: Potency [6] 30.6 µM | Potency [14] 44.8 µM | Potency [15] 0.283 µM | Potency [16] 2.52 µM | Potency [18] 11.2 µM | Potency [19] 0.633 µM

O=C(N[C@H]1N=C(c2ccccc2F)c2cccc3c2N(CC3)C1=O)c1cc2ccccc2[nH]1
inactive: Potency [1] | Potency [2] | Potency [3] | Potency [4] | Potency [5] | Potency [10] | Potency [11] | Potency [12] | Potency [13] | Potency [14] | Potency [15] | Potency [18] | Potency [19]
active: Potency [6] 18.8 µM | Potency [16] 7.76 µM | Potency [17] 7.56 µM

BrCC(Br)(Br)Br
inactive: Potency [1] | Potency [2] | Potency [3] | Potency [4] | Potency [5] | Potency [6] | Potency [10] | Potency [11] | Potency [12] | Potency [13] | Potency [14] | Potency [15] | Potency [16] | Potency [18] | Potency [17] | Potency [19]

Cc1ccc(C)c2ccccc12
inactive: Potency [1] | Potency [2] | Potency [3] | Potency [4] | Potency [5] | Potency [6] | Potency [10] | Potency [11] | Potency [12] | Potency [13] | Potency [14] | Potency [15] | Potency [16] | Potency [18] | Potency [17] | Potency [19]

CNC(C)(C)Cc1ccccc1
inactive: Potency [1] | Potency [2] | Potency [3] | Potency [4] | Potency [5] | Potency [6] | max activation [7] -0.549% | Potency [8] | Potency [9] | Potency [10] | Potency [12] | Potency [13] | Potency [15] | Potency [16] | Potency [18] | Potency [17] | Potency [19]
active: Potency [14] 9.77 µM

O=[N+]([O-])C(Br)Br
inactive: Potency [1] | Potency [2] | Potency [3] | Potency [4] | Potency [5] | Potency [6] | Potency [10] | Potency [11] | Potency [12] | Potency [13] | Potency [14] | Potency [15] | Potency [16] | Potency [18] | Potency [17] | Potency [19]

CC(C)C(Br)C(=O)NC(N)=O (stereo unspecified)
inactive: Potency [1] | Potency [2] | Potency [3] | Potency [4] | Potency [5] | Potency [6] | max activation [7] -0.856% | Potency [8] | Potency [9] | Potency [10] | Potency [11] | Potency [12] | Potency [13] | Potency [14] | Potency [15] | Potency [16] | Potency [18] | Potency [17]

Nc1cc(Cl)ccc1Cl
inactive: Potency [1] | Potency [2] | Potency [3] | Potency [4] | Potency [5] | Potency [6] | Potency [10] | Potency [11] | Potency [12] | Potency [13] | Potency [14] | Potency [15] | Potency [16] | Potency [17]
active: Potency [18] 31.5 µM

CC(Cc1ccccc1)N(C)Cc1ccco1 (stereo unspecified)
inactive: Potency [1] | Potency [2] | Potency [3] | Potency [4] | Potency [5] | Potency [6] | Potency [10] | Potency [11] | Potency [12] | Potency [13] | Potency [16] | Potency [18] | Potency [17] | Potency [19]
active: Potency [14] 0.776 µM | Potency [15] 7.76 µM
